Calls of active or inactive are those of the source. Rule for the calls: active = hit-call score of the fitted dose curve at least 0.9, where 1 is the maximum; inactive = score below 0.9.
read-out: Apolipoprotein A-V (APOA5) gene, APOA5 (gene 116519); assay: LTEA_HepaRG_APOA5: Life Technologies and Expression Analysis (LTEA) Assay for Apolipoprotein A-V (APOA5) gene using HepaRG (AID 2283474); conditions: mRNA level, 48 h; actives raise or lower the signal
Experimental: LTEA_HepaRG is a cell based, multiplexed-readout assay that uses HepaRG, a human liver cell line, with measurements taken at 48 hours after chemical dosing on a 96-well plate.LTEA_HepaRG_APOA5 is one of 102 assay component(s) measured in the LTEA HepaRG cell culture assay. It is a marker of Steatosis.Data from the assay component LTEA_HepaRG_APOA5 was analyzed into 1 endpoint. This assay endpoint, LTEA_HepaRG_APOA5, was analyzed with bidirectional fitting relative to DMSO as the negative control and baseline of activity. Using a type of inducible reporter, measures of mRNA induction for gain or loss-of-signal activity can be used to understand regulation of transcription factor activity. To generalize the intended target to other relatable targets, this assay endpoint is annotated to the apolipoprotein intended target family, where the subfamily is Steatosis.
A total of 1060 chemcials from the ToxCast library were tested in eight-point concentration-response experiments. Cell culture and cytotoxicity assays were conducted at Thermo Fisher Scientific's Custom Services facility (Madison, WI). A single lot of human HepaRG cells (Thermo Fisher Scientific, Frederick, MD) was used for the cell culture experiments. 96-well format collagen type I coated plates of human HepaRG cells were prepared using established methods. Briefly, cryopreserved HepaRG cells were thawed, plated at a density of approximately 100,000 cells/well in HepaRG Thaw, Plate, and General Purpose media (HPRG770, Thermo Fisher Scientific), and incubated for 48 hours. 0.5% DMSO was selected as vehicle control to balance the requisite need of DMSO in HepaRG cultures to maintain differentiation (for example, baseline metabolism, proportions of hepatocytes vs. cholangiocytes), while enabling further hepatic receptor pathway activation (for example, PXR and CAR) in response to chemical exposure. 48 hours after plating, the culture medium was replaced with HepaRG Serum-Free Incudtion Media. Cells were exposed to each test chemical in duplicate and maintained in CO2 incubators for another 48 hours. Chemical plates were thawed to room temperature and 200x concentrations of treatment groups were prepared. 8-point conentration-reponse curves were made with the highest exposure at 100 uM, followed by half-log dilutions, all in 0.5% DMSO. Each test plate contained variouse controls, induction positive controls (1mM phenobarbital), cytotoxicity positive controls ([…] aflatoxin B1), vehicle controls (0.5% DMSO), and total lysis controls (0.5% DMSO). Cell morphology images were taken using an Essen IncuCyte FLR automated microscope, with six 96-well plates imaged in about 24 minutes. Images were captured and exported and JPEG files. Spent culture media was transfered to black-well plates for the LDH assay, and remaining media was sorted at -80 C for later use. Cells were treated with RLT buffer and frozen until shipped for gene expression analysis. Total RNA was isolated from the cell suspension in 75 uL of Buffer RLT (Qiagen, Germantown, MD 20874) by Quintiles/Expression Analysis (Durham, NC) using a custom isolation procedure. Total RNA from each plate well was transferred to a preamplification plate. Fluidigm's 96.96 Dynamic ArrayTM (Fluidigm, Amsterdam, the Netherlands) technology was used for gene expression analyses by quantitative reverse transcription polymerase chain reaction (qRT-PCR, performed by Quintiles/Expression Analysis, Durham, NC)89. Standard TaqManTM Assays (Applied Biosystems/ThermoFisher Scientific, Foster City, CA) were used to assess the expression of 93 genes selected based on their selectivity and sensitivity to important hepatic receptors known to be modulated by environmental chemicals; importance in human hepatocyte functionality; and hepatotoxicity. […]

SMILES | outcome | AC50
CCc1cccc(CC)c1N | inactive | –
CNC(C)=O | inactive | –
CCCCC(CC)C(=O)OCCOCCOCCOC(=O)C(CC)CCCC (stereo not given) | inactive | –
NC(N)=O | inactive | –
O=C(O)c1cccc(C[C@@H]2COc3ccc(OCc4nc5cc(F)ccc5s4)cc3[C@@H]2O)c1 | – | 81.1 µM (active)
CCCCCCCC/C=C\CCCCCCCC(=O)OC[C@@H](O)[C@H]1OC[C@H](O)[C@H]1O | inactive | –
CCCCOC(=O)c1ccccc1 | inactive | –
O=C(NO)C1(NS(=O)(=O)c2ccc(Oc3ccc(F)cc3)cc2)CCOCC1 | inactive | –
c1ccc2ncccc2c1 | inactive | –
CC(C)CCCCCCOC(=O)C1CCCCC1C(=O)OCCCCCCC(C)C (stereo not given) | – | 0.00316 µM (active)
CCCOc1ccc(S(=O)(=O)N2CCN(CC)CC2)cc1-c1nc2c(CC)n(Cc3ccccn3)nc2c(=O)[nH]1 | inactive | –
COCc1nnc(-c2ccc[n+]([O-])c2)n1-c1c(Cl)c(Cl)cc2[nH]c(=O)c(=O)[nH]c12 | inactive | –
CCn1nc(C)c2c1C(=O)NCC(c1ccc(O)cc1)=N2 | inactive | –
Cn1c(=O)c2[nH]cnc2n(C)c1=O | inactive | –
OCCOCCOCCO | inactive | –
CCCCCCCC1CCC(=O)O1 (stereo not given) | inactive | –
CC1(C)C(=O)N(Cl)C(=O)N1Cl | inactive | –
CCc1ccc(O)c(C(C)(C)C)c1 | inactive | –
CCCCCCCCCCCCCCO | inactive | –
O=c1[nH]cnc2c1ncn2[C@H]1CC[C@@H](CO)O1 | inactive | –

SMILES | outcome | AC50
OC(Cn1cncn1)(Cn1cncn1)c1ccc(F)cc1F | inactive | –
O=C1CN(N=Cc2ccc([N+](=O)[O-])o2)C(=O)N1 | inactive | –
CCCCCCCCN(C)C | inactive | –
NNC(=O)c1ccncc1 | inactive | –
CCOC(N)=O | inactive | –
OC(CCl)CCl | inactive | –
CC[C@H](C)C(=O)O[C@H]1C[C@H](O)C=C2C=C[C@H](C)[C@H](CC[C@@H](O)C[C@@H](O)CC(=O)O)[C@H]21 | inactive | –
CCCC(CCC)C(=O)O | inactive | –
O=C(O)c1cccc(C(=O)O)c1 | inactive | –
O=S1(=O)CCCO1 | inactive | –
O=C(O)c1ccc2c(c1)nc(C(=O)NC1CCN(C3CC3)CC1)n2Cc1cc(-c2ccc(Cl)s2)on1 | inactive | –
C=CCc1cc(S(=O)(=O)c2ccc(O)c(CC=C)c2)ccc1O | – | 89 µM (active)
CCCCCCOC(=O)CC(CC(=O)OCCCCCC)(OC(=O)CCC)C(=O)OCCCCCC | inactive | –
CC(C)C(=O)Nc1ccc([N+](=O)[O-])c(C(F)(F)F)c1 | – | 65.9 µM (active)
OCc1ccccc1 | inactive | –
NC(=O)NN=Cc1ccc([N+](=O)[O-])o1 | inactive | –
CCOc1ccc2[nH]cc(C(=O)NCc3ccccc3)c(=O)c2n1 | inactive | –
Nc1ccn([C@@H]2O[C@H](CO)[C@@H](O)[C@@H]2O)c(=O)n1 | inactive | –
CCCCCOC(C)=O | inactive | –
CCCc1ccccc1 | inactive | –

From PubChem BioAssay (EPA / NIEHS)
